Bioassay records deposited in PubChem BioAssay by several laboratories.
CCHFV vOTU inh – CCHFV vOTU protease inhibitors, primary screen, biochemical, Pep-AMC substrate, fluorescence | Crimean-Congo hemorrhagic fever virus L polyprotein viral ovarian tumor (vOTU) protease … | inhibition, % at 11.5 µM | 0.55% of 370,000 active | AID 651958, 2012; further: 0% = vehicle wells with enzyme and 100% = no enzyme wells
Vc quorum ag – inducers of Vibrio cholerae quorum light production without autoinducers, primary screen, BH1578 luxS cqsA deficient, single point; activation, % at 18.7 µM; 0.16% of 350,000 active; V. cholerae BH1578 lux reporter, luminescence, 6 h; in the data active means activation mostly above about 9.7%, no sharp cut-off
GDH-TPI counter-1 – GDH-TPI coupling enzyme inhibitors, primary screen, artefact control for M. tuberculosis FBA inhibitor project, biochemical, absorbance, full deck. GDH-TPI coupled enzyme counterscreen, NADH absorbance. inhibition, % at 4.8 µM. AID 588335, 2011. 1.2% of 360,000 active;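 further: 0% = DMSO wells and 100% = wells lacking the enzyme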
FBA Mtb inh – Mtb FBA enzyme inhibitors, primary screen, biochemical, fluorescence, strain H37Rv; purified M. tuberculosis FBA, fluorescence read-out; 2.3% of 360,000 active; inhibition, % at 1 µM; in the data active means inhibition above about 27%;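 further: 0% = vehicle and 100% = reference inhibitor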
Target sequence (P9WQA3 whole entry, looked up): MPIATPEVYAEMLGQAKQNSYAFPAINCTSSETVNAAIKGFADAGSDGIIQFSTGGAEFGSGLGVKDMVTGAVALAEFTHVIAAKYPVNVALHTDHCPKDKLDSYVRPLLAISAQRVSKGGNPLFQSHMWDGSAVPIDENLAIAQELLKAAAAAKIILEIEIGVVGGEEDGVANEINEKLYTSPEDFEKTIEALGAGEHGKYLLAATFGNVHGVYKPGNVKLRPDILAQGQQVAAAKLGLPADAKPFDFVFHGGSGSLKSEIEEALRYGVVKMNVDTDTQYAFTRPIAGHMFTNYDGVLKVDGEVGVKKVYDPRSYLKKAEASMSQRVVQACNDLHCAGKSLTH
Mtb FBA inh conf – M. tuberculosis aldolase blockers, biochemical, fluorescence, strain H37Rv, confirmation; inhibition, % at 1 µM; purified M. tuberculosis FBA, fluorescence read-out; shares compounds with FBA Mtb inh; 78% of 5,600 active; in the data active means inhibition above about 27%;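 further: 0% = vehicle wells and 100% = reference inhibitor wells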
GDH-TPI counter-2 – GDH-TPI coupling enzyme inhibitors, artefact control for M. tuberculosis FBA inhibitor project, biochemical, fluorescence, high throughput | inhibition, % at 1 µM | GDH-TPI coupled enzyme counterscreen | shares compounds with FBA Mtb inh | 81% of 5,600 active | AID 652141, 2013; in the data active means inhibition above about 10%
GDH-TPI dose – GDH-TPI coupling enzyme inhibitors, dose response, artefact control for M. tuberculosis FBA inhibitor project, biochemical, fluorescence, IC50; IC50, µM; AID 652145, 2013; GDH-TPI coupled enzyme assay, artifact counterscreen; 79% of 170 active; shares compounds with FBA Mtb inh; call rule not given here
An asterisk follows results filed as active. In the library only some 3.9% were active in any assay of this set; here they are far more common. Unless noted, no stated cut-off is given here; in the data, active means inhibition above about 30%; inactive means the rest.

Cc1ccn2cc(-c3cccc(S(=O)(=O)N4CCCC4)c3)nc2c1 was read as CCHFV vOTU inh -8, Vc quorum ag 0, GDH-TPI counter-1 5 and FBA Mtb inh 4.
Screening CCOC(=O)N1CCC(N2CCCC(C(=O)c3cc(C)c(OC)c(C)c3)C2)CC1 (stereo not given) returned CCHFV vOTU inh 10, GDH-TPI counter-1 -6 and FBA Mtb inh 0.
C/C(CC(=O)Nc1ccc2c(c1)OCO2)=N\NC(=O)c1ccccc1N was read as CCHFV vOTU inh 3, Vc quorum ag 0, GDH-TPI counter-1 1 and FBA Mtb inh 6.
`C[C@]12c3[nH]c4cc(-c5ccco5)ccc4c3CCN1C(=O)[C@@H](CC(=O)NCCC1=CCCCC1)C[C@@H]2C(=O)N1CCCCC1` gave CCHFV vOTU inh 6, Vc quorum ag 0, GDH-TPI counter-1 11 and FBA Mtb inh 10.
`CCN(CC)CCOc1cc2c(nn1)Oc1ccccc1N2C` gave CCHFV vOTU inh -51, Vc quorum ag -3, GDH-TPI counter-1 27, FBA Mtb inh 56*, Mtb FBA inh conf 164* and GDH-TPI counter-2 154*.
For CC[C@]12c3[nH]c4cc(-c5ccco5)ccc4c3CCN1C(=O)[C@@H](CC(=O)NC/C=C(\C)CCC=C(C)C)C[C@@H]2C(=O)N1CCN(C(=O)C2CC2)CC1 the results were CCHFV vOTU inh -32, Vc quorum ag inactive, GDH-TPI counter-1 4 and FBA Mtb inh 11.
CCOc1c2ccc(C(=O)NCc3ccc(OC)cc3)cc2nn1CCOC was read as CCHFV vOTU inh -56, Vc quorum ag 0, GDH-TPI counter-1 4, FBA Mtb inh 60*, Mtb FBA inh conf 99* and GDH-TPI counter-2 72*.
For Cc1cccn2c(=O)c3cc(S(=O)(=O)c4ccc(Br)cc4)c(=N)n(C4CCCC4)c3nc12 the results were CCHFV vOTU inh -2, Vc quorum ag -7, GDH-TPI counter-1 -4 and FBA Mtb inh 0.
Screening COc1ccc2cc(C(=O)O)ccc2c1 returned CCHFV vOTU inh 3, Vc quorum ag 0, GDH-TPI counter-1 10 and FBA Mtb inh 5.
For CCCCn1nc2cc(C(=O)N[C@H](C)C3CCCCC3)ccc2c1OCC the results were CCHFV vOTU inh -16, Vc quorum ag -4, GDH-TPI counter-1 -4, FBA Mtb inh 53*, Mtb FBA inh conf 45* and GDH-TPI counter-2 39*.
For Cc1cccc(N/N=C/c2c(O)[nH]c(=S)[nH]c2=O)c1 the results were CCHFV vOTU inh -2, Vc quorum ag inactive, GDH-TPI counter-1 5 and FBA Mtb inh 0.
For O=C(CSc1nc2scc(-c3ccccc3)c2c(=O)[nH]1)Nc1ccccc1 the results were CCHFV vOTU inh -1, Vc quorum ag 0, GDH-TPI counter-1 15, FBA Mtb inh 33*, Mtb FBA inh conf -7 and GDH-TPI counter-2 -6.
For COC(=O)/C=c1\[nH]c2nnc(C)n2c1=O the results were CCHFV vOTU inh -51, Vc quorum ag 0, GDH-TPI counter-1 9, FBA Mtb inh 84*, Mtb FBA inh conf active and GDH-TPI counter-2 active.
Screening CNC(=O)Oc1ccc(-c2cn3cc(C)ccc3n2)cc1 returned CCHFV vOTU inh -19, Vc quorum ag -1, GDH-TPI counter-1 13, FBA Mtb inh 47*, Mtb FBA inh conf 38* and GDH-TPI counter-2 34*.
For O=C(O)/C=C\C(=O)Nc1ccccc1C(=O)NCc1ccccc1 the results were CCHFV vOTU inh -9, Vc quorum ag inactive, GDH-TPI counter-1 10, FBA Mtb inh 52*, Mtb FBA inh conf -5 and GDH-TPI counter-2 -3.
`CCOC(=O)CC1(C)NC(=O)c2c(C)sc(C(=O)OCC)c2N1` (stereo not given) gave CCHFV vOTU inh -46, Vc quorum ag 3, GDH-TPI counter-1 17, FBA Mtb inh 55*, Mtb FBA inh conf 2 and GDH-TPI counter-2 -2.
`Cc1cccc(NS(=O)(=O)c2nnc(NC(=O)c3ccc(C)c(C)c3)s2)c1` gave CCHFV vOTU inh 14, Vc quorum ag 0, GDH-TPI counter-1 25 and FBA Mtb inh 0.
For O=C1c2ccccc2NC(c2ccccc2)N1CCCN1CCOCC1 (stereo not given) the results were CCHFV vOTU inh -68, Vc quorum ag inactive, GDH-TPI counter-1 9, FBA Mtb inh 48*, Mtb FBA inh conf 123* and GDH-TPI counter-2 107*.
`CS(=O)(=O)N(CC(=O)NC1CCCCCC1)Cc1ccc(Cl)cc1` gave CCHFV vOTU inh -13, Vc quorum ag 0, GDH-TPI counter-1 10 and FBA Mtb inh 4.
Screening COc1ccc(OC)c(-c2nnc(-c3ccc(C)o3)o2)c1 returned CCHFV vOTU inh -58, Vc quorum ag 1, GDH-TPI counter-1 24, FBA Mtb inh 103*, Mtb FBA inh conf 101* and GDH-TPI counter-2 84*.
CCN(CC)Cc1c(C(=O)N/N=C/c2cccc3ccccc23)nnn1-c1nonc1N was read as CCHFV vOTU inh 0, Vc quorum ag -1, GDH-TPI counter-1 15 and FBA Mtb inh 0.
`COc1ccccc1CNS(=O)(=O)c1ccc(-n2cccn2)cc1` gave CCHFV vOTU inh 9, Vc quorum ag 3, GDH-TPI counter-1 -8 and FBA Mtb inh 3.
For O=C(Cn1c(=O)cnc2ccccc21)N1CCN(S(=O)(=O)c2ccc(F)cc2)CC1 the results were CCHFV vOTU inh -1, Vc quorum ag -6, GDH-TPI counter-1 11 and FBA Mtb inh 0.
For Cc1ccc(-c2c(C)sc3nc[nH]c(=O)c23)cc1C the results were CCHFV vOTU inh 10, Vc quorum ag 0, GDH-TPI counter-1 -3 and FBA Mtb inh 1.
Screening Cc1nc(SCC(=O)c2cc(C)n(C3CC3)c2C)c2ccccc2n1 returned CCHFV vOTU inh -1, Vc quorum ag inactive, GDH-TPI counter-1 2 and FBA Mtb inh 3.
`COc1ccc2c(c1)sc1nc(=O)ccn12` gave CCHFV vOTU inh -26, Vc quorum ag inactive, GDH-TPI counter-1 -12, FBA Mtb inh 49*, Mtb FBA inh conf 117* and GDH-TPI counter-2 106*.
For Cc1cc(OCC(=O)Nc2ccc(CN3CCOCC3)cc2)c2c(C)c(C)c(=O)oc2c1 the results were CCHFV vOTU inh 5, Vc quorum ag 0, GDH-TPI counter-1 3, FBA Mtb inh 71*, Mtb FBA inh conf active and GDH-TPI counter-2 active.
`O=C(NCc1ccc(F)cc1)C(=O)NCC1OCCN1C(=O)c1ccc(Cl)cc1` (stereo not given) gave CCHFV vOTU inh 2, Vc quorum ag 0, GDH-TPI counter-1 -7 and FBA Mtb inh 5.
